Pf Dd2 inh = blocks growth of Plasmodium falciparum Dd2 parasites; P. falciparum Dd2 growth, SYBR Green, 72 h; hits give low values; activity change, % at 10 µM; 94,000 compounds, 2.3% hits; in the data active means activity change below about -80%
C diff growth = C. difficile growth inhibition; 86,000 compounds, 0.25% hits; AID 1259249; growth activity, negative = inhibition, % at 16 µg/mL (by protocol); Clostridium difficile clinical isolate growth, OD600, 24 h; hits give low values;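 active means mean growth activity at or below -80% and every replicate also at or below -80%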
T cruzi growth = T. cruzi proliferation inhibition; T. cruzi beta-gal in NIH3T3, GalScreen luminescence, 90 h; inhibition, % at 8.34 µM; 77,000 compounds, 5.9% hits; AID 624255;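 active means mean inhibition above about 93%, with at least 55% of replicates each passing it, limit read from the data, passing the limit was not always enough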
Each line names hits and unclear results; the compound was inactive in the other large screens; ! = a repeat was not active. The list is not random: actives were taken first. Their share in the collection is about 6.8%.

C[C@@H]1CN([C@H](C)CO)C(=O)c2cc(NS(=O)(=O)c3ccccc3)ccc2O[C@@H]1CN(C)Cc1ccc(-c2ccccc2)cc1	none
COc1cccc(C(=O)Nc2ccc3c(c2)C(=O)N(C)[C@H]2CC[C@@H](CC(=O)NCc4ccc(F)cc4)O[C@@H]2CO3)c1	none
N#Cc1ccc(-c2ccc(C3[C@@H]4CN(C(=O)C5CCCCC5)C[C@H]3N4)cc2)cc1 (stereo not given in full)	Pf Dd2 inh -88! (no result: T cruzi growth)
NCC[C@@H]1CC[C@H](NS(=O)(=O)Cc2ccccc2)[C@@H](CO)O1	none (no result: C diff growth)
CCCN(C)C[C@H]1OCCCC[C@H](C)Oc2ccc(NC(=O)Nc3cccc4ccccc34)cc2C(=O)N([C@@H](C)CO)C[C@H]1C	Pf Dd2 inh -91
C[C@@H]1CN([C@@H](C)CO)C(=O)c2cc(NC(=O)Cn3cnnn3)ccc2O[C@@H]1CN(C)C	none (no result: T cruzi growth)
C[C@@H]1CN([C@@H](C)CO)C(=O)c2c(c3ccccc3n2C)-c2ccccc2CO[C@@H]1CN(C)Cc1cccc2c1OCCCO2	Pf Dd2 inh -84.8 (no result: T cruzi growth)
CC(C)C#Cc1ccc2c(c1)O[C@H](CN(C)C(=O)C1CCCCC1)[C@H](C)CN([C@@H](C)CO)S2(=O)=O	none
C[C@@H]1CN([C@H](C)CO)C(=O)c2cccc(NC(=O)c3cnccn3)c2O[C@@H]1CN(C)C	none (no result: T cruzi growth)
CC(C)NC(=O)Nc1ccc2c(c1)C(=O)N([C@@H](C)CO)C[C@@H](C)[C@@H](CN(C)Cc1ccc(C(F)(F)F)cc1)OCCCC[C@@H](C)O2	none (no result: Pf Dd2 inh, T cruzi growth)
C[C@H](CO)N1C[C@H](C)[C@H](CN(C)Cc2cncnc2)Oc2ncc(C#Cc3ccccn3)cc2C1=O	none
CC(C)C#Cc1ccc2c(c1)O[C@H](CN(C)CC1CC1)[C@H](C)CN([C@@H](C)CO)S2(=O)=O	none (no result: C diff growth)
COc1cccc(CNC(=O)C[C@@H]2C=C[C@@H](NC(=O)C3CCOCC3)[C@H](CO)O2)c1	none
O=C(Nc1ccc(F)cc1)N1CCCCN2[C@@H](CO)[C@@H](c3ccc(-c4ccncc4)cc3)[C@@H]2C1	none
CNC[C@H]1OCCCC[C@H](C)Oc2ccc(NC(=O)c3ccccc3)cc2C(=O)N([C@@H](C)CO)C[C@@H]1C	none
Cc1cc(C(=O)Nc2cccc3c2O[C@@H](CN(C)S(=O)(=O)c2ccc(Cl)cc2)[C@H](C)CN([C@@H](C)CO)C3=O)n(C)n1	none
C[C@@H]1CN([C@H](C)CO)C(=O)c2cccc(NC(=O)c3nc4ccccc4s3)c2O[C@H]1CN(C)C(=O)Nc1ccc2c(c1)OCO2	Pf Dd2 inh -81.9 (no result: C diff growth)
C[C@@H]1CN([C@@H](C)CO)C(=O)c2cc(N(C)C)ccc2O[C@@H]1CN(C)Cc1ccc(C(F)(F)F)cc1	none
Cc1cccc(-c2ccc([C@@H]3[C@H](CO)N4CCCCN(C(=O)c5ccncc5)C[C@@H]34)cc2)c1	none
CCCN(C)C[C@H]1OCc2cnnn2CCCC(=O)N([C@H](C)CO)C[C@H]1C	none (no result: C diff growth)
CO[C@H]1CN(C)C(=O)c2cc(NC(=O)CC(F)(F)F)ccc2OC[C@@H](C)N(S(=O)(=O)c2cn(C)cn2)C[C@@H]1C	none (no result: T cruzi growth)
Cc1ccc(S(=O)(=O)N(C)C[C@H]2OCCCC[C@H](C)Oc3ccc(NC(=O)NC4CCCCC4)cc3C(=O)N([C@H](C)CO)C[C@H]2C)cc1	Pf Dd2 inh -83
CC(C)C#Cc1ccc([C@H]2[C@@H](C#N)N(C(=O)C3CCC3)[C@@H]2CO)cc1	none
O=C(C[C@@H]1CC[C@H](NC(=O)CC2CC2)[C@@H](CO)O1)NCc1ccccc1	none (no result: T cruzi growth)
Cc1ccc(NC(=O)Nc2ccc3c(c2)C(=O)N(C)[C@@H]2CC[C@H](CC(=O)O)O[C@@H]2CO3)cc1	none
C[C@@H]1CN([C@H](C)CO)C(=O)c2cc(NC(=O)Cc3ccccc3)ccc2O[C@H]1CN(C)Cc1ccc(C(=O)O)cc1	none
CCNC(=O)[C@@H]1[C@@H](CO)[C@@H]2Cn3c(ccc(C4=CCCCC4)c3=O)[C@@H]2N1C(=O)c1cnccn1	none
CC(C)NC(=O)Nc1cccc2c1O[C@H](CN(C)Cc1ccc(C(=O)Nc3ccccc3N)cc1)[C@H](C)CN([C@@H](C)CO)C2=O	Pf Dd2 inh -84 (no result: T cruzi growth)
C[C@@H](NC(=O)[C@H]1N[C@H]2c3ccc(C4=CCCCC4)c(=O)n3C[C@H]2[C@@H]1CO)c1ccccc1	none
Cc1noc(C)c1S(=O)(=O)Nc1ccc2c(c1)C(=O)N([C@@H](C)CO)C[C@@H](C)[C@H](CN(C)Cc1ccc(C(=O)O)cc1)OCCCC[C@@H](C)O2	none
CC(C)CC#Cc1ccc([C@H]2[C@H](CO)N3CCCCN(C(=O)Nc4ccccc4)C[C@@H]23)cc1	C diff growth -98
COc1ccccc1CN1C[C@@H]2N[C@H](C1)C2c1ccc(-c2ccc(C#N)cc2)cc1 (stereo not given in full)	Pf Dd2 inh -82! (no result: T cruzi growth)
C[C@@H]1CN([C@H](C)CO)C(=O)c2cc(NS(=O)(=O)c3ccc(F)cc3)ccc2O[C@@H](C)CCCCO[C@H]1CN(C)C(=O)Nc1ccc(F)cc1	none
C[C@@H]1CCCCO[C@H](CN(C)CC2CCCCC2)[C@H](C)CN([C@@H](C)CO)C(=O)c2cc(NC(=O)Nc3cccc4ccccc34)ccc2O1	Pf Dd2 inh -88
CCCN1C[C@@H](C)[C@@H](OC)CN(C)C(=O)c2cc(NC(=O)C3CCOCC3)ccc2OC[C@H]1C	none (no result: C diff growth)
C[C@@H]1CN([C@@H](C)CO)C(=O)c2cc(C#Cc3ccccc3F)cnc2O[C@@H]1CN(C)S(C)(=O)=O	none (no result: C diff growth)
C[C@H]1CN([C@@H](C)CO)C(=O)c2cc(C#Cc3ccccc3F)cnc2O[C@H]1CN(C)S(C)(=O)=O	none (no result: C diff growth)
OC[C@@H]1CC[C@@H]2O[C@H](CCc3ccc(C#Cc4ccccc4)cc3)[C@H](n3cc(-c4ccccc4)nn3)C[C@@H]2O1	Pf Dd2 inh -84 (no result: T cruzi growth)
C[C@H]1CN([C@@H](C)CO)C(=O)c2cc(C3=CCCC3)cnc2O[C@H]1CN(C)C(=O)Nc1ccc(C(F)(F)F)cc1	none
COc1ccc(CN2CC3(C2)CN(C(=O)CN(C)C)[C@@H](CO)c2[nH]c4cc(OC)ccc4c23)cc1	Pf Dd2 inh -86 (no result: T cruzi growth)
C[C@@H]1CCCCO[C@H](CN(C)Cc2ccc(C(F)(F)F)cc2)[C@@H](C)CN([C@H](C)CO)C(=O)c2cc(NC(=O)CCCCCC(=O)Nc3ccccc3N)ccc2O1	Pf Dd2 inh -93 (no result: T cruzi growth)
C[C@@H]1CN([C@@H](C)CO)C(=O)c2cccc(NC(=O)C3CC3)c2O[C@H]1CN(C)Cc1ccc(-c2ccccc2)cc1	Pf Dd2 inh -89
C[C@@H]1CN([C@H](C)CO)S(=O)(=O)c2ccc(C#CC3CCCCC3)cc2O[C@H]1CN(C)C	none
